The source of these data is article PMC6212790, “How bacterial xenogeneic silencer rok distinguishes foreign from self DNA in its resident genome”.

In all, about 33,000 sequences were measured (“e-score”: median about -0.038, highest 2% from about 0.33 on). The list comes from a sample in which the highest values are over-represented; it also holds similar and randomly drawn sequences.

This experiment concerns the target T1, GST-Rok-C97-191 (Bacillus subtilis subsp. subtilis str. …, UniProt O34857 97-191).
T1 sequence: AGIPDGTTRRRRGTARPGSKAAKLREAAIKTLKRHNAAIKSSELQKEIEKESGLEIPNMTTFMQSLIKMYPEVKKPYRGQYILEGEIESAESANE
Kind of experiment: protein binding microarray; Rok is a gene silencer of Bacillus subtilis; high values mean tight binding. The note with it: protein: recombinant; tags: GST (pTH5325, pDEST15-Magic modified); dsDNA, one strand shown. The method in brief: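 Each has a 25-mer constant primer and a 35-mer variable part from a de Bruijn sequence of order 10, covering every non-palindromic 8-mer at least 32 times (palindromic 16). Preference for each 8-mer is given as a rank-based, unitless enrichment score (E-score). Its range runs from 0.5 (most favored) to −0.5 (most disfavored).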
In the case of CTTCTACA, the binding signal was found to be 0.273 E-score.
Consider AACACATG, for which the binding signal was 0.0194 E-score.
With CAATTTAC, the binding signal was 0.357 E-score.
As for AAATACTG, the binding signal was 0.283 E-score.
In the case of ATGCTCCG, the binding signal was -0.113 E-score.
Turning to TCGGGCCA, the binding signal was -0.12 E-score.
For ATACTTTA, the binding signal is 0.196 E-score.
To ACTACCAT belongs 0.353 E-score.
For ATTTACTC, the binding signal is 0.234 E-score.
With CATTTGCA the figure was 0.157 E-score; with ATTTTATG, 0.229 E-score.
In the case of GTACAAAC, the binding signal is 0.304 E-score.
For TTGTACAA, the binding signal is 0.342 E-score.
As for CTTAAAGA, the binding signal stood at -0.126 E-score.
Turning to ATAGCTAC, the binding signal turned out to be 0.31 E-score.
Consider AATCGACC, for which the binding signal was -0.0453 E-score.
To AATTGTAC belongs 0.211 E-score; to AGAAAATA, 0.342 E-score.
To ACAGCAAG belongs -0.0495 E-score.
Regarding AATAGCTA, the binding signal worked out at 0.329 E-score.
CGTTTGTA: the binding signal was determined as 0.113 E-score.
Regarding CAATTTAA, the binding signal turned out to be 0.0656 E-score.
In the case of AATAGCGC, the binding signal is 0.114 E-score.
On to ATTCCGGG, for which the binding signal was -0.0619 E-score.
With ATACATAG the figure was 0.371 E-score; with CTCCACTA, 0.107 E-score.
For the sequence TATATAAA, the binding signal was found to be 0.394 E-score.
Take CGTATTTA: the binding signal worked out at 0.318 E-score.
Turning to ACGTACTC, the binding signal amounted to 0.0226 E-score.
ATGGTATA: the binding signal worked out at 0.353 E-score.
AGATATTA: the binding signal was 0.356 E-score.
With CACTGCTA the figure was 0.0112 E-score; with AAATCTAC, 0.441 E-score.
As for ATATTAAC, the binding signal worked out at 0.296 E-score.
As for CGAGTGCG, the binding signal worked out at -0.0584 E-score.
As to TACTAGTA, the binding signal was found to be 0.433 E-score.
As to AACTGAAC, the binding signal came out at 0.106 E-score.
On to AATGTAAT, for which the binding signal stood at 0.398 E-score.
On to AACCTGCG, for which the binding signal came to -0.0596 E-score.
As to TACTACTA, the binding signal stood at 0.44 E-score.
For AGCACGGA, the binding signal came to 0.0231 E-score.
With CGTGGTCA, the binding signal was found to be -0.0431 E-score.
On to ATCTTCAT, for which the binding signal is 0.204 E-score.
Consider ATTAACTC, for which the binding signal was determined as 0.124 E-score.
Regarding ACCTAAAA, the binding signal amounted to 0.295 E-score.
Consider AATTCCTA, for which the binding signal is 0.155 E-score.
With ATATAGAC the figure was -0.00572 E-score; with ATTAAACG, 0.0877 E-score; with CTACTTTC, 0.275 E-score.
On to AGATAGAT, for which the binding signal stood at 0.349 E-score.
To TCCTACCA belongs 0.273 E-score.
For the sequence AGGCCTAG, the binding signal is 0.0496 E-score.
To CACTATAA belongs 0.155 E-score.
In the case of CTGACGAA, the binding signal was determined as -0.0673 E-score.
Regarding GTACATAC, the binding signal is 0.172 E-score.
Take CACCTCGC: the binding signal came to -0.148 E-score.
With GTACTAAA, the binding signal worked out at 0.329 E-score.
As to AGGAACCA, the binding signal came out at 0.128 E-score.
For the sequence ATACATAA, the binding signal worked out at 0.273 E-score.
For ATTGTATA, the binding signal was 0.317 E-score.
For TATACTAA, the binding signal was found to be 0.382 E-score.
In the case of CTAGTCGA, the binding signal came out at 0.131 E-score.
Take ATACCATA: the binding signal was 0.267 E-score.
Turning to ATAGTACG, the binding signal was 0.248 E-score.
ACGGGAAA: the binding signal was 0.132 E-score.
With CGTGCACC the figure was -0.199 E-score; with CAATTATA, 0.291 E-score.
With GGAAATTA, the binding signal came out at 0.28 E-score.
In the case of ATACCTAG, the binding signal was 0.253 E-score.
To ATGTAAAC belongs 0.031 E-score; to AGTAGCTG, 0.233 E-score.
On to GAAAGACA, for which the binding signal was -0.0886 E-score.
On to AAGCACAA, for which the binding signal was 0.035 E-score.
As for TGCGCTAA, the binding signal came out at -0.0024 E-score.
In the case of GACCGGAA, the binding signal was -0.0227 E-score.
As for TCGCCCAA, the binding signal turned out to be -0.12 E-score.
For ATAGAAAA, the binding signal was 0.267 E-score.
AATATAAG: the binding signal amounted to 0.26 E-score.
ATTAGTAG: the binding signal came to 0.319 E-score.
To GAAGAAAC belongs 0.108 E-score; to AGCGTAAG, -0.0539 E-score; to CTACAAAC, 0.114 E-score.
To AAATTACA belongs 0.325 E-score; to GGGGCTAA, -0.0896 E-score.
Consider ATTGATAG, for which the binding signal was found to be 0.348 E-score.
On to AACTATCT, for which the binding signal is 0.294 E-score.
For the sequence CGAGTAAA, the binding signal was 0.128 E-score.
Consider ATTGGTAG, for which the binding signal is 0.38 E-score.
Turning to ACCTTCGG, the binding signal is -0.173 E-score.
Regarding ATATGGTG, the binding signal is 0.159 E-score.
On to ATGTTTAC, for which the binding signal was 0.00161 E-score.
Take AATATATA: the binding signal was 0.462 E-score.
ATTTGTAC: the binding signal was determined as 0.333 E-score.
With TACATGTA the figure was 0.417 E-score; with AATTACCC, 0.185 E-score; with GTACATAA, 0.328 E-score.
Turning to GCAGATTA, the binding signal is 0.028 E-score.
With CTGTGAGA the figure was -0.127 E-score; with ATACGTAA, 0.371 E-score.
Turning to ATCTACCA, the binding signal amounted to 0.469 E-score.
Consider TAATGGTA, for which the binding signal is 0.325 E-score.
As to CAAGACTA, the binding signal worked out at 0.186 E-score.
With GATTACTA, the binding signal is 0.354 E-score.
Take GTGCTATA: the binding signal is 0.202 E-score.
To GGCATACC belongs 0.00482 E-score.
With TGGAGCCA the figure was -0.182 E-score.
Regarding ATACGACC, the binding signal turned out to be 0.00262 E-score.
As to AAAGATAC, the binding signal is 0.0421 E-score.
In the case of ACATCTAG, the binding signal is 0.323 E-score.
To AAGATATG belongs 0.117 E-score.
For the sequence CAAGCCTG, the binding signal is -0.132 E-score.
CCAACTAA: the binding signal was determined as 0.16 E-score.
Consider CGGCAAAC, for which the binding signal was determined as 0.168 E-score.
Regarding AAACATTC, the binding signal was 0.0952 E-score.
On to AGACAATA, for which the binding signal was 0.0922 E-score.
With CCTAGATA, the binding signal is 0.0777 E-score.
With CTCTATCA, the binding signal worked out at 0.0167 E-score.
Consider AAATAGAT, for which the binding signal turned out to be 0.343 E-score.
CGGCACTC: the binding signal was determined as -0.0669 E-score.
GCTCGGTA: the binding signal is 0.0228 E-score.
With CATTGCTA the figure was 0.118 E-score; with CACTACGA, 0.123 E-score.
As to AATTAATA, the binding signal was determined as 0.305 E-score.
In the case of GGTAAAGA, the binding signal is 0.177 E-score.
On to TACTTGCA, for which the binding signal amounted to 0.167 E-score.
To AAAATACT belongs 0.371 E-score; to ACTAAACT, 0.244 E-score; to TCCTAAAA, 0.103 E-score.
Regarding TAACTACA, the binding signal turned out to be 0.423 E-score.
For the sequence AACCATAA, the binding signal is 0.0116 E-score.
With GATAGTAC the figure was 0.184 E-score.
To AAGTAAGG belongs 0.0741 E-score.
On to ATATAGCA, for which the binding signal was 0.3 E-score.
GCCGAATA: the binding signal amounted to 0.0948 E-score.
For the sequence GACTTGGC, the binding signal was found to be -0.0709 E-score.
Take AGCTACAA: the binding signal was 0.209 E-score.
For CCTGTATA, the binding signal was 0.157 E-score.
With AATGTAGA the figure was 0.359 E-score.
With CCTAGATC the figure was 0.0939 E-score; with AGTCGAGC, -0.0631 E-score.
Regarding CTGTCCCA, the binding signal was found to be -0.0317 E-score.
To TACACATA belongs 0.203 E-score; to AAAATAGC, 0.21 E-score; to ATAATTAC, 0.332 E-score.
Take GTCTACCA: the binding signal is 0.15 E-score.
Turning to GAAAGTGC, the binding signal was determined as -0.0315 E-score.
CGGCGGTA: the binding signal turned out to be 0.123 E-score.
As for AAAGTAGT, the binding signal worked out at 0.328 E-score.
As to ACTGGCAT, the binding signal is 0.00831 E-score.
On to AGCTACAT, for which the binding signal was 0.368 E-score.
Regarding AAACTAGG, the binding signal turned out to be 0.285 E-score.
As for AGTATCTC, the binding signal is 0.185 E-score.
For the sequence ACGCCAAA, the binding signal was -0.128 E-score.
Take AGTAATAA: the binding signal worked out at 0.238 E-score.
In the case of GATTGTAC, the binding signal was 0.365 E-score.
On to CTTATTCC, for which the binding signal was 0.00112 E-score.
GGAGTTTA: the binding signal was 0.0723 E-score.
For GGTCCTTA, the binding signal was 0.0575 E-score.
With AAAGTTCT the figure was 0.145 E-score; with AAGTAGTA, 0.358 E-score.
For the sequence ACTATATC, the binding signal was 0.284 E-score.
On to GAAGCCGA, for which the binding signal came out at -0.0818 E-score.
For the sequence CACGATGA, the binding signal came out at -0.103 E-score.
For the sequence GGCTATAC, the binding signal was -0.00424 E-score.
To CTGAAGCA belongs -0.0795 E-score; to TTGCCAAA, 0.142 E-score.
On to ACTGACAT, for which the binding signal is -0.113 E-score.
As to ACATTGCA, the binding signal is 0.0494 E-score.
For CCTAGTAG, the binding signal came out at 0.25 E-score.
CTAGTAAA: the binding signal amounted to 0.289 E-score.
With TCAATTAA, the binding signal is 0.161 E-score.
Regarding TCCACTCA, the binding signal was -0.127 E-score.
